The supplement of paper PMC6555819

Each sequence was assayed on VDR:RXRa (NR concentration 270 nM, RXRa partner concentration 90 nM) (assay: PBM binding z-score (relative to random genomic background probes); higher = stronger binding; sequences stand for … in GC…GCGATTGACAGCGTAGAATGAAGG).
Protocol: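 Protein-binding microarray (Agilent 4x180K custom design, double-stranded 60-nt probes: 5' GC cap, 34-nt variable region, 24-nt constant primer region; full probe sequence given). Purified or IVT nuclear receptor:RXRα heterodimers (3:1 NR:RXRα, mostly 270:90 nM) or homodimers were incubated for 1 h in PBS with 2% milk and no ligand, then detected with Alexa488 antibodies. Fluorescence from o1-orientation probes (~5 replicates averaged) was converted to z-scores against 500 random hg19 background probes. Variable regions are seed direct-repeat (DR0–DR5) sites, all their single-nucleotide variants and half-site ablations.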

Sequence	PBM binding z-score
CCTGCTAGGTGATGGTCAGCTAATCTACAGTATG	-0.759
CGAACTAGGTCAGAACAGGACTGTGAAGGATGAT	0.0454
TCAGACCGGTGAAGGTAACTCAGGTACGCAGTCG	0.501
GGAACGCGGGCATTCGAGTTGATAGCATGGCGAT	-0.234
GCTAGCAGGCCATTTGGGTCACTCTATGACGGGC	0.648
CCGACTGGGGTATAAGGTTACCATAAGCCAGCCC	0.219
CAAACTAGGTCATAGGTCAAAGTCGAGCCAACCA	4.9
CGTCCAAGGTCAGCAGGTCAATGAAAGCGACGTG	4.68
CCTACTGGGCCACAAAAGGTCATTGATTCAGTGA	3.98
ATCTCTAGGTAAAGTTCGGTGAAAGATCGATAGA	0.603
GCTAGCAGGCCATTTGTGTCACTCAATGACGGGC	-0.481
AGAACGCGGGCAATGAGTTGATAGCACGGGTGGC	1.56
GGAACGAGGGCAACTTGATAGCAGAGTTTGATGG	0.718
TATCCTAGGTCATGGGCCAGTATACCACGCGAAC	2.75
GCTATGAGTTGAAAGGGCAACCGAATGATTCTCG	1.2
GCTAGCAAGCCATTTGGGTCACTCAATGACGGGC	-0.0244
CCTGCTAGGTCAATGGTCCGCTAAAGCAGCTCGC	0.759
TTACCAAGGTGAAGATCGTTGATCCCTCTGTAGA	-0.031
ATCGAAAGGTCGAAGGTGATTATACCCACCCGAA	2.61
CCAGCTAGGTCAATGGTCAGCTAAAGCAGCTCGC	1

Sequence	PBM binding z-score
GCTGCTAGGTCATCTGATGGTCAGCTAAAGCTCG	1.98
GCATATAGGTAATACAAGGTGAAAGCCCGATTGT	0.178
TCATCTAGGTAAACAGGTGAAAGTCCGTAAGTTA	0.914
TCGAGTAGGTTACTAATGGGGCATTCAGCTTTCT	0.0839
CAGCCTAGGTCAGGGCTAGTATAGGAGGAACGTT	-0.00307
TTACCAAGGTGAGCTGAGGTCGTTGATCCAACTC	4.19
ACTCGGAGGACATAGGTCAGAGCTACGCCAGTGA	1.03
ATCTCTTGGTAACAAGTTCAGTGAAAGAGAGGAC	1.84
TCTTGGAGATCAATAGAGGTTAAGAAAGTGCGCT	2.08
TCTGCTAGGCCAGTTGGTCAGCTAACGAGCTGCC	-0.797
ATCTCTAGGTAAACGTTCAGTGAATCCCGAGGAT	-0.107
TAGCCTAGGTAATGGGCCAGTATACCACGCGAAC	-0.466
TCTATTTGTTGATTAGGGCAACCGAAACAGCGGA	0.823
CGAACGAGGGCATGAGTTGCTAGCAAATGCCGAT	0.671
GGAACGAGGGCAAACTTGATAGCATCTGTCGACG	1.42
CCTAATAGTTGACCATAAGGGCAACCGAAGCTCG	0.926
AGTCAAAGTTCATATAGGTAACGTAAGATATGCT	4.4
TCGAGTAGGTTAGTCGGGGCAATCAGCCAACATA	1.05
TCATATAGGTAAATGCCAGGTGAAAGTCCGATCT	1.12
ATCGAAAGGTCGACGAGGTGAGTATCCACCGTTT	5.24
